In this test the target is Voltage-dependent N-type calcium channel subunit alpha-1B (Homo sapiens) (UniProt Q00975). Briefly: disruptors of CaV2.2 binding to Mint1 – biochemical, HTRF (AID 2073). The note with it: HTRF protein-protein interaction, Mint1-CaV2.2, at 20 µM, stronger effect = higher value.
Setting [1] is: measured here: average of repeat tests.

Hit rate of the full screen: of about 290,000 compounds, about 570 (0.2%) were called active. Roughly 1% stayed inconclusive and do not appear here. No stated cut-off is given here; in the data, active means inhibition mostly above about 51% (no sharp cut-off); inconclusive means no clear call, values can overlap the other calls; inactive means mostly below about 53%. Shown is part of a subset that was picked to be rich in actives.

This passage reports inhibition results from PubChem BioAssay AID2073 (Sanford-Burnham Center for Chemical Genomics, 2009).

The term inhibition denotes the change of the read-out against control, counted positive when it falls.

Voltage-dependent N-type calcium channel subunit alpha-1B (Homo sapiens), sequence (Q00975 whole entry, looked up): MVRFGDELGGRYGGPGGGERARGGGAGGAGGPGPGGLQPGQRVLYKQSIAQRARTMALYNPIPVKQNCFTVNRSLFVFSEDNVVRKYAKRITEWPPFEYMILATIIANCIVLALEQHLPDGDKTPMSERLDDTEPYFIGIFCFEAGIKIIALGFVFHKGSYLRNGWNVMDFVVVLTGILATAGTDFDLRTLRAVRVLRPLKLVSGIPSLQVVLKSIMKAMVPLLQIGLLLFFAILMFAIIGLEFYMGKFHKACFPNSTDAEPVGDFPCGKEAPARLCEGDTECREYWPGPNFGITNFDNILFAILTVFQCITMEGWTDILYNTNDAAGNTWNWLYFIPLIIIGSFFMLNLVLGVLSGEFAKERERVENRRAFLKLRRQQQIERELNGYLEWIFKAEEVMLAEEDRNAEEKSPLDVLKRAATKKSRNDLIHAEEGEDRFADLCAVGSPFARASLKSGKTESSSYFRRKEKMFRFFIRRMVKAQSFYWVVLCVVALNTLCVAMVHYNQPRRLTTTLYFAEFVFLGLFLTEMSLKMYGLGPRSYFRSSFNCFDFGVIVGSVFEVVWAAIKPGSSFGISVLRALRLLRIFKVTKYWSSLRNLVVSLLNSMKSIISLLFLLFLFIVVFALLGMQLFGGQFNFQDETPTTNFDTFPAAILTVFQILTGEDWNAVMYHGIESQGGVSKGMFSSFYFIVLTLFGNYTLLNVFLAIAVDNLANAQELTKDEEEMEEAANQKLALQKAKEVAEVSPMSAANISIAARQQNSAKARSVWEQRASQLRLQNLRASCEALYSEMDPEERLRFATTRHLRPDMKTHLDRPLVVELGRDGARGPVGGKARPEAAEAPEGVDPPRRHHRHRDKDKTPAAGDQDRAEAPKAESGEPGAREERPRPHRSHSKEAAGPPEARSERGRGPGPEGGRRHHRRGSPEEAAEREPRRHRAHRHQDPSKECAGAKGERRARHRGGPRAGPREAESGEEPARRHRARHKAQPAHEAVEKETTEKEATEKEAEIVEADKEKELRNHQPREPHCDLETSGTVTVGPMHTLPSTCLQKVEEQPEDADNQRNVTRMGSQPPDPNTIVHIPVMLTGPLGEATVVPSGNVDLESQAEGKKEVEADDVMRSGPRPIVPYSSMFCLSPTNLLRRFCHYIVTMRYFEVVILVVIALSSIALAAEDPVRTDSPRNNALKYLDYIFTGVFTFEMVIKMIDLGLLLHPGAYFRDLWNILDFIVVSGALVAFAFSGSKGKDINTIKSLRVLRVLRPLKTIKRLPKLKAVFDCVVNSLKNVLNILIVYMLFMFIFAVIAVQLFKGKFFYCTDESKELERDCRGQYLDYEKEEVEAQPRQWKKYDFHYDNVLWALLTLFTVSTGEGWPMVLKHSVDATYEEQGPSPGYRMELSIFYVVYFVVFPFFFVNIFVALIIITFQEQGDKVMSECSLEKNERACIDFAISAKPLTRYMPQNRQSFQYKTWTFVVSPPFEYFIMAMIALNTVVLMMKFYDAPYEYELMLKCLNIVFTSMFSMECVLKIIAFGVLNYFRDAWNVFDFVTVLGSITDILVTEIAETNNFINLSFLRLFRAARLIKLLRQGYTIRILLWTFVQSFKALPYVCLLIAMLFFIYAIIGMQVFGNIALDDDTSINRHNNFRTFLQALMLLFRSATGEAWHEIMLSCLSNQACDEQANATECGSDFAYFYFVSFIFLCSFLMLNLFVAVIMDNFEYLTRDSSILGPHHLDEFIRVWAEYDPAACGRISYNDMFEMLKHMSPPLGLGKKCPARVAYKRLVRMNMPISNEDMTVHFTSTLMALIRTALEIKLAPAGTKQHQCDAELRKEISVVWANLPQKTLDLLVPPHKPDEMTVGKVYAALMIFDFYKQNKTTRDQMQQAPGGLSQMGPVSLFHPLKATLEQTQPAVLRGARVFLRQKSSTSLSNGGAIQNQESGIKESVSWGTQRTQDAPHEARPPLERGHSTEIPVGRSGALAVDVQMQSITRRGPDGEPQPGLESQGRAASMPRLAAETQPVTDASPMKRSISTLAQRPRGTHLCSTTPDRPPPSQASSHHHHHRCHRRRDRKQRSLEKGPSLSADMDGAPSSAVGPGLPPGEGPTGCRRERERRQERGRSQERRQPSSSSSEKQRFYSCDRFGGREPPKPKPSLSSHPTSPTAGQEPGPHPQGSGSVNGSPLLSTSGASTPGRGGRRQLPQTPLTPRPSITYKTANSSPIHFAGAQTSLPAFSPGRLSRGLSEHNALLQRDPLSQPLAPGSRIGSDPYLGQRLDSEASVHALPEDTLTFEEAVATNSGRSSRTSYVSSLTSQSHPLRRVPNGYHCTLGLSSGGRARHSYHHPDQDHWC

Take `COC(=O)N1CC(c2ccccc2)CC1=O` (stereo not given): the inhibition is -7.4% (inactive).

On to `O=C(O)c1cccc(NC(=O)c2ccc3c(c2)C(=O)N(c2cccc([N+](=O)[O-])c2)C3=O)c1`, for which the inhibition was 26.4% (inactive).

`CCOC(=O)c1sc(NC(=O)CCCCCN2C(=O)c3cccc4cccc(c34)C2=O)nc1C`: the inhibition is 52.5% (active).

As for `Oc1ccc(Cl)cc1C=Nc1ccc2c3c(cccc13)CC2`, the inhibition was 50.4% (inactive). The inhibition under setting [1] was found to be 11.1%.

As to `N#Cc1c(N)n(Cc2ccccc2)c(=O)c2cc([N+](=O)[O-])ccc12`, the inhibition is 2% (inactive).

Consider `O=C(/C=C/c1ccco1)c1ccc(NC(=O)C23CC4CC(CC(C4)C2)C3)cc1`, for which the inhibition is 67.9% (active).

Regarding `NC(=O)COC(=O)c1cc(-c2ccco2)nc2ccccc12`, the inhibition was 14.1% (inactive).

For `Fc1ccccc1Nc1nc2c(s1)CCc1ccccc1-2`, the inhibition is 94.8% (active).

Turning to `CC(=O)NNC(=O)c1sc(=S)n2c1[nH]c(=O)c1sccc12`, the inhibition was 46.1% (inactive).

For the compound `O=C(/C=C\c1ccco1)c1ccc(NC(=O)c2ccco2)cc1`, the inhibition is 68.1% (inactive). Moreover, the inhibition under setting [1] is 4%.

With `O=C(NCc1ccccc1)c1ccc2nc(-c3ccco3)c(-c3ccco3)nc2c1`, the inhibition was 55.4% (inactive). For the same compound, under setting [1], the inhibition is 20.4%.

Take `CC(=O)Nc1ccc2c(c1)nc1n2CCN(C2CCCCC2)C1`: the inhibition was 30.1% (inactive).

As to `COc1cc(C2Nc3cccc4cccc(c34)N2)cc(OC)c1OC(C)=O`, the inhibition was 77.3% (active).

As to `Cc1ccc(-c2cnn(-c3cccc([N+](=O)[O-])c3)c2N)cc1`, the inhibition is 22.4% (inactive).

Take `COc1ccc(-c2nnc(SCC(=O)NCCc3ccccc3)o2)cc1`: the inhibition is 2.1% (inactive).

As to `CC(=O)Nc1ccc(S(=O)(=O)N2CCOCC2)cc1`, the inhibition was 11.4% (inactive).

`O=[N+]([O-])c1ccc(Cl)c2c1C1C=CCC1C(c1ccccn1)N2` (stereo not given): the inhibition was 79.5% (active).

Regarding `COC(=O)C1C(=O)NC(SC)=C(C#N)C1c1ccccc1F` (stereo not given), the inhibition is 8% (inactive).

Regarding `COc1ccc(-c2nnc(SCC(=O)NCc3cccs3)n2C(C)C)cc1`, the inhibition was -14.7% (inactive).

For the compound `Oc1ccc(Br)cc1CNc1cnc2ccccc2c1`, the inhibition is 13.6% (inactive).

With `Cc1ccc(N=Cc2nc(-c3ccc(C)cc3)oc2O)cc1`, the inhibition is 17.5% (inactive).

Consider `Cc1cc(C(=O)COc2cccnc2[N+](=O)[O-])c(C)n1Cc1cccs1`, for which the inhibition was 34% (inactive).

For the compound `NS(=O)(=O)c1ccc(NC(=O)COC(=O)c2cnccn2)cc1`, the inhibition is 51.2% (active).

For `C=CCNC(=O)/C(C#N)=C/c1cn(-c2ccccc2)nc1-c1ccc(OC)c([N+](=O)[O-])c1`, the inhibition was 25.3% (inactive).

Take `CC(C)c1ccc(/C=C2\SC(N3CCOCC3)=NC2=O)cc1`: the inhibition is -2.3% (inactive).

As for `COc1cc(C2CC(=O)Nc3n[nH]c(-c4ccccc4)c32)cc(OC)c1OC` (stereo not given), the inhibition is 8.3% (inactive).

On to `O=C(COc1ccccc1Cl)c1ccc[nH]1`, for which the inhibition is 53.6% (active).

For the compound `CC(C)N(C(=O)Nc1ccc2nsnc2c1)C(C)C`, the inhibition was 60.7% (active).

As for `CCOC(=O)c1[nH]c2ccccc2c1CCCN1C(=O)c2ccccc2C1=O`, the inhibition is -6.7% (inactive).

With `CCOCCn1c(=NC(=O)c2cc(Cl)sc2Cl)sc2cc(S(N)(=O)=O)ccc21`, the inhibition is 53.8% (active).

Consider `C[C@H]1[C@H](C)CC[C@]2(C)CC[C@]3(C)C(=CC[C@@H]4[C@@]5(C)CC[C@@H](O)[C@](C)(C(=O)O)[C@@H]5CC[C@]43C)[C@H]12`, for which the inhibition is 77% (active).

On to `Cc1ccc(C)c(N(C(=O)c2csnn2)C(C(=O)NC2CCCCC2)c2ccccn2)c1` (stereo not given), for which the inhibition is 1.3% (inactive).

In the case of `Nc1cc([N+](=O)[O-])ccc1O`, the inhibition is 2.9% (inactive).

Consider `Cc1ccc2c(COC(=O)c3ccc(NC(=O)CC#N)cc3)cc(=O)oc2c1C`, for which the inhibition was 57.8% (inactive). The inhibition under setting [1] worked out at 36.4%.

For the compound `N#Cc1c(Nc2ccccc2)c(/C=N/NCCO)c[nH]c1=O`, the inhibition is -20.2% (inactive).

On to `CNC(=O)c1c(C)[nH]c(=S)c(C#N)c1-c1ccco1`, for which the inhibition is -35.6% (inactive).

With `N#Cc1c(N2CCCCC2)nc(N2CCCCC2)c2c1CCN(Cc1ccccc1)C2`, the inhibition was 16.2% (inactive).

As for `O=C(Nc1ccc(S(=O)(=O)Nc2nccs2)cc1)c1cccc(N2C(=O)c3ccccc3C2=O)c1`, the inhibition was 49.1% (inactive).

On to `O=C(NCCCN1CCOCC1)c1sc2cc(Cl)ccc2c1Cl`, for which the inhibition is -10.3% (inactive).

`CC(C)n1nc(C(=O)N2CCN(S(=O)(=O)c3cccs3)CC2)c2ccccc2c1=O`: the inhibition is -6.3% (inactive).

On to `OCCNc1nc(-c2ccccc2)c2cc(Cl)ccc2n1`, for which the inhibition was 15.1% (inactive).

`N#CC1=C2SCN(Cc3ccco3)CN2C(=O)CC1c1ccccc1F` (stereo not given): the inhibition is 84.1% (inactive). Besides, under setting [1], the inhibition turned out to be 33.2%.

In the case of `COc1ccc2oc(=Nc3ccccc3)c(-c3nc4ccccc4[nH]3)cc2c1`, the inhibition was 37.9% (inactive).

`COC(=O)c1c(NC(=O)COC(=O)c2ccccc2O)sc2c1CCCCC2`: the inhibition was -3% (inactive).

As for `Nc1cccc2c(=O)c3ccccc3[nH]c12`, the inhibition was 41.4% (inactive).

In the case of `S=C(Nc1cccnc1)Nc1cccc2cnccc12`, the inhibition is 79.7% (inactive). Moreover, the inhibition under setting [1] was 4.7%.

Consider `O=C(COc1ccc(Cl)cc1Cl)c1ccc[nH]1`, for which the inhibition is 21.1% (inactive).

Turning to `O=S(=O)(Nc1cc(Sc2cccc3cccnc23)c(O)c2ccccc12)c1ccc(F)cc1`, the inhibition is -17% (inactive).

In the case of `N#CC1=C2SCN(c3ccccc3)CN2C(=O)CC1c1cccs1` (stereo not given), the inhibition was 74% (inactive). The inhibition under setting [1] came to 42.2%.

For `COc1ccc2c(Cl)c(C(=O)NN)sc2c1`, the inhibition was 8.1% (inactive).

On to `CC1(C)OC(=O)C(=CNc2ccccc2)C(=O)O1`, for which the inhibition was -0.4% (inactive).

In the case of `COc1cccc(NC(=O)c2ccc(-c3ccccc3[N+](=O)[O-])o2)c1`, the inhibition was 52.1% (inactive). Also, the inhibition under setting [1] amounted to 1.4%.

Turning to `COc1ccc(N2C(=O)c3cc4ccccc4cc3C2=O)cc1`, the inhibition was 4.4% (inactive).

Turning to `O=[N+]([O-])c1ccc(-c2cnc3ccccc3n2)cc1`, the inhibition was 6.2% (inactive).

Regarding `COCCn1c(SCC(=O)Nc2ccc(NC(C)=O)cc2)nc2ccccc2c1=O`, the inhibition was -7.5% (inactive).

For the compound `COc1ccc(S(=O)(=O)N(C)C2CCS(=O)(=O)C2)cc1OC` (stereo not given), the inhibition was 4.6% (inactive).

For the compound `O=C(Nc1ncc2c(n1)CC(c1ccco1)CC2=O)c1ccccc1` (stereo not given), the inhibition is 33.5% (inactive).

With `O=C(CN1C(=O)C2C3C=CC(C4CC34)C2C1=O)Oc1ccccc1` (stereo not given), the inhibition was -1.6% (inactive).

In the case of `O=C(/C=C/c1ccc2c(c1)OCO2)Nc1nc(-c2ccccc2)cs1`, the inhibition is 26% (inactive).

On to `COc1ccccc1N=Cc1c(C)c(C#N)c2[nH]c3ccccc3n2c1=O`, for which the inhibition is 71.7% (active).

As to `CCOC(=O)C1CCCN(C(=O)CC(C)c2ccccc2)C1` (stereo not given), the inhibition was -3.1% (inactive).

In the case of `Cc1ccc(/C=C2\SC(=S)N(/N=C/c3cc([N+](=O)[O-])ccc3O)C2=O)o1`, the inhibition was 73.2% (active).

`Cc1ccc(-n2nnnc2SCc2nc3sc(C)c(C)c3c(=O)[nH]2)cc1`: the inhibition is 12% (inactive).

Consider `CNC(=O)CCn1nc(-c2ccc(C)cc2)c2ccccc2c1=O`, for which the inhibition was -2.1% (inactive).

With `Cc1ccc(NC(=O)c2cc(N3C(=O)C=CC3=O)ccc2Cl)cc1C`, the inhibition was 59.1% (active).

Take `COc1ccc(C(=O)N2CCCC(CO)(Cc3ccccc3C)C2)o1` (stereo not given): the inhibition was 2.1% (inactive).

`O=C(O/N=C(\c1ccccc1)c1ccncc1)c1ccccc1F`: the inhibition was -7.6% (inactive).

With `Cc1c(-c2ccnc3cc(C(=O)O)nn23)cnn1C`, the inhibition was 49.5% (inactive).

Turning to `CCc1ccc2[nH]c(=O)c(C(c3nnnn3CC3CCCO3)N3CCCc4ccccc43)cc2c1` (stereo not given), the inhibition is 73% (inactive). The inhibition under setting [1] came out at 15.4%.

Consider `O=C(Nc1ccc(N2CCOCC2)cc1)Nc1ccc2nc(-c3ccco3)c(-c3ccco3)nc2c1`, for which the inhibition was 48.8% (inactive).

Consider `C[C@H]1[C@H](C)CC[C@]2(C(=O)O)CC[C@]3(C)C(=CC[C@@H]4[C@@]5(C)C[C@@H](O)[C@H](O)C(C)(C)[C@@H]5CC[C@]43C)[C@H]12`, for which the inhibition is 45.4% (inactive).

With `O=C(CCCn1c(=S)[nH]c2ccccc2c1=O)NC1CCCC1`, the inhibition was -32.5% (inactive).

Regarding `N/C(Cc1ccc(Cl)c(Cl)c1)=N\OC(=O)c1ccc(Br)o1`, the inhibition is 5.1% (inactive).

Take `Cc1ccccc1OCC(=O)N/N=C/c1ccc([N+](=O)[O-])o1`: the inhibition was 6.4% (inactive).

Turning to `O=C(N/N=C/c1ccco1)c1cc(-c2ccc3ccccc3c2)n[nH]1`, the inhibition was 5.5% (inactive).

`N#CC1=C(N)SC(N)=C(C#N)C1c1ccc([N+](=O)[O-])cc1`: the inhibition was 68.2% (inactive). Moreover, the inhibition under setting [1] was determined as 5%.

With `CC(/C=N/NC(=O)c1cc(-c2ccccc2)nc2ccccc12)=C\c1ccco1`, the inhibition was 52.6% (active).

In the case of `O=C(N/N=C/c1ccc([N+](=O)[O-])o1)c1cn(-c2ccccc2)nc1-c1ccccc1`, the inhibition is 60.4% (inactive). The inhibition under setting [1] was 2.1%.

With `COC(=O)Cn1c(C)nc2c(sc3nc(C)cc(C)c32)c1=O`, the inhibition is 7.1% (inactive).

Consider `O=c1cc(O)c2sc(Nc3ccc(F)cc3)nc2[nH]1`, for which the inhibition was 63.2% (active).

On to `Cc1cccc(C=Nc2ccc3c4c(cccc24)CC3)c1O`, for which the inhibition is 7.8% (inactive).

On to `COc1ccc(N2CC(C(=O)N/N=C/c3c[nH]c4ccccc34)CC2=O)cc1` (stereo not given), for which the inhibition was 17.8% (inactive).

With `COc1cc(C2CC(=O)N3CN(c4ccccc4C)CSC3=C2C#N)cc(OC)c1OC` (stereo not given), the inhibition was 90.6% (inactive). In addition, the inhibition under setting [1] came to 32.6%.

In the case of `O=C(N/N=C\C=C\c1ccco1)c1cc(-c2ccc3ccccc3c2)n[nH]1`, the inhibition was 80.2% (inactive). Also, the inhibition under setting [1] was 9.6%.

On to `CN(C(=O)CC1C(=O)NCCN1Cc1ccccc1F)C1CCOCC1` (stereo not given), for which the inhibition is 16.3% (inactive).

Take `COc1cccc(-c2nn(-c3ccccc3)cc2C(=O)O)c1`: the inhibition is 1.6% (inactive).

Turning to `CCn1c(O)c(/C=C/C=C/C=Nc2ccccc2)sc1=S`, the inhibition is 1.5% (inactive).

Take `COc1ccc(N2C(=O)C(Cl)=C(Oc3cccc(OC)c3)C2=O)cc1`: the inhibition is 56.7% (active).

As to `CCNC(=O)NC(=O)COC(=O)C1CSC2(C)CCC(=O)N12` (stereo not given), the inhibition is 3.1% (inactive).

Turning to `Cc1cccc(C(=O)O)c1NC(=O)Cc1cccc2ccccc12`, the inhibition was 9.3% (inactive).

Regarding `Cc1ccc(-c2cc(-c3ccco3)c3c(N)c(C(=O)NN)oc3n2)cc1`, the inhibition is 55.5% (inactive). The inhibition under setting [1] is 31.3%.
